What all share (assay): NCI-60 one-dose screen, 48 h (100 = growth as untreated, 0 = no growth, -100 = all killed)
For one assay, the system named is HCT-15 colon. The note with it: 10 µM unless noted.
The test system of the next assay is HT29 colon. The note with it: 10 µM unless noted.
A further assay has as its system SNB-19 CNS. The note with it: 10 µM unless noted.
For another assay, the system named is U251 CNS. The note with it: 10 µM unless noted.
The next assay concerns PC-3 prostate. The note with it: 10 µM unless noted.
The next assay relates to SK-MEL-5 melanoma. The note with it: 10 µM unless noted.
The next assay relates to UACC-62 melanoma. The note with it: 10 µM unless noted.
The test system of the next assay is LOX IMVI melanoma. The note with it: 10 µM unless noted.
The subject of another assay is SK-MEL-28 melanoma. The note with it: 10 µM unless noted.
The subject of another assay is SK-MEL-2 melanoma. The note with it: 10 µM unless noted.
The subject of another assay is EKVX NSCLC. The note with it: 10 µM unless noted.
Another assay deals with SN12C renal. The note with it: 10 µM unless noted.
The subject of another assay is UO-31 renal. The note with it: 10 µM unless noted.
Another assay concerns TK-10 renal. The note with it: 10 µM unless noted.
A further assay has as its system ACHN renal. The note with it: 10 µM unless noted.
A further assay concerns CAKI-1 renal. The note with it: 10 µM.
Another assay concerns A498 renal. The note with it: 10 µM unless noted.
A further assay has as its system CCRF-CEM leukemia. The note with it: 10 µM unless noted.
Another assay deals with MOLT-4 leukemia. The note with it: 10 µM unless noted.

About 83,000 compounds went through this panel and 20% of them were active in at least one assay; those are over-represented in the sample as a whole.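 Interpretation: 100, growth as untreated; towards 0, rising growth inhibition; 0, no net growth; 0 to -100, cell death. Compounds scoring below 10 were considered active.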 Values without a mark were called inactive. The source made the active and inactive calls.

Consider `COc1cc(/C=C/C(=O)c2ccc(N3CCN(C)CC3)cc2)ccc1F`, for which the growth with HCT-15 colon is 36.4%; in the assay with HT29 colon, 46.5%; with SNB-19 CNS, 66.9%; with U251 CNS, 76.2%; in the assay with PC-3 prostate, 61.5%; in the assay with SK-MEL-5 melanoma it was 95.6%. Besides, the growth is 88.6% in the assay with UACC-62 melanoma; 17.8% in the assay with LOX IMVI melanoma; 98.3% in the assay with SK-MEL-28 melanoma; 115% in the assay on SK-MEL-2 melanoma; 88.4% with EKVX NSCLC; 81.2% in the assay with SN12C renal. Also, the growth in the assay with UO-31 renal is 56.5%; with TK-10 renal, 124%; in the assay with ACHN renal it was 79%; in the assay with CAKI-1 renal it was 63.6%; with A498 renal it was 98.7%; in the assay with CCRF-CEM leukemia it was 53.8%. In addition, the growth in the assay on MOLT-4 leukemia is 88.5%.
Regarding `CCOC(=O)c1c(NC(=O)c2cccc(C(F)(F)F)c2)sc2c(CN3CCN(C)CC3)c(O)ccc12`, the growth was -82.3% (active) in the assay on HCT-15 colon; -31.6% (active) with HT29 colon; -53.9% (active) in the assay on SNB-19 CNS; -79.1% (active) in the assay on U251 CNS; -33.9% (active) with PC-3 prostate; 52.7% in the assay with SK-MEL-5 melanoma. The growth in the assay with UACC-62 melanoma is -67.5% (active); in the assay on LOX IMVI melanoma, -94.7% (active); with SK-MEL-28 melanoma, -60.5% (active); with SK-MEL-2 melanoma, 94.7%; with EKVX NSCLC it was 70.4%; with UO-31 renal, -95% (active). Besides, the growth was -52.7% (active) with TK-10 renal; -98.8% (active) in the assay with ACHN renal; -73.9% (active) in the assay with CAKI-1 renal; 77.5% in the assay with A498 renal; -23.8% (active) with CCRF-CEM leukemia; -27.8% (active) in the assay with MOLT-4 leukemia.
As for `CCCC(=O)NC(c1cccnc1)c1ccc2c(C)ccnc2c1O` (stereo not given), the growth with HCT-15 colon was 26.9%; in the assay with HT29 colon it was 20.3%; with SNB-19 CNS, 37.8%; with U251 CNS, 26.7%; in the assay on PC-3 prostate, 36.4%; in the assay with SK-MEL-5 melanoma it was 4.06% (active). For the same compound, the growth is -7.84% (active) with UACC-62 melanoma; 9.72% (active) in the assay with LOX IMVI melanoma; 30.4% with SK-MEL-28 melanoma; 42.5% with SK-MEL-2 melanoma; 15.1% in the assay with EKVX NSCLC; 29.1% in the assay on SN12C renal. Moreover, the growth was 11.8% in the assay on UO-31 renal; 33.3% with TK-10 renal; 13.8% in the assay on ACHN renal; 19.2% in the assay with CAKI-1 renal; 4.51% (active) in the assay with CCRF-CEM leukemia; 13.9% in the assay on MOLT-4 leukemia.
`O=C(CSc1ccc(-c2nc3ccccc3[nH]2)cn1)N1CCN(c2ccccc2F)CC1`: the growth with HCT-15 colon was 72.4%; in the assay with HT29 colon, 94.1%; in the assay on SNB-19 CNS it was 89.8%; in the assay with U251 CNS it was 90.5%; with PC-3 prostate, 57.7%; in the assay with SK-MEL-5 melanoma, -32.7% (active). Further, the growth in the assay with UACC-62 melanoma is 52.4%; with LOX IMVI melanoma, 85.3%; in the assay with SK-MEL-28 melanoma it was 87.8%; in the assay with SK-MEL-2 melanoma, 88.4%; with EKVX NSCLC, 53.6%; with UO-31 renal it was 70.9%. For the same compound, the growth with TK-10 renal is 86.5%; in the assay with ACHN renal, 93.2%; in the assay with CAKI-1 renal, 49.1%; in the assay with A498 renal, 77%; in the assay with CCRF-CEM leukemia, 28.2%; with MOLT-4 leukemia it was 14.6%.
For the compound `Oc1ccc(-c2nnc(SCc3ccc(O)c4ncccc34)n2-c2ccccc2)cc1`, the growth is 20.3% with HCT-15 colon; 24.9% in the assay with HT29 colon; 14.7% in the assay on SNB-19 CNS; 9.39% (active) in the assay with U251 CNS; 32.3% in the assay on PC-3 prostate; -44.6% (active) with SK-MEL-5 melanoma. Further, the growth was -4.05% (active) with UACC-62 melanoma; 5.09% (active) in the assay on LOX IMVI melanoma; 17% in the assay with SK-MEL-28 melanoma; 38.1% with SK-MEL-2 melanoma; 7.56% (active) with EKVX NSCLC; 18.7% in the assay with SN12C renal. For the same compound, the growth was -8.86% (active) in the assay on UO-31 renal; 34.3% in the assay with TK-10 renal; 8.27% (active) in the assay on ACHN renal; 16.1% in the assay on CAKI-1 renal; 16% in the assay with A498 renal; 6.99% (active) with CCRF-CEM leukemia. The growth in the assay on MOLT-4 leukemia is 12.5%.
For `O=C(CCCCCCN1CC(=O)N2[C@@H](c3cccc(Cl)c3)c3[nH]c4ccccc4c3C[C@H]2C1=O)NO`, the growth in the assay on HCT-15 colon was 85.7%; with HT29 colon, 30.6%; in the assay on SNB-19 CNS, 61.2%; with U251 CNS it was 44.9%; with PC-3 prostate it was 42.6%; with SK-MEL-5 melanoma it was 33.6%. For the same compound, the growth was 16% in the assay on UACC-62 melanoma; -80.3% (active) with LOX IMVI melanoma; 40.2% in the assay with SK-MEL-28 melanoma; 56% with SK-MEL-2 melanoma; 70.1% in the assay on EKVX NSCLC; 60.3% with UO-31 renal. Further, the growth in the assay on TK-10 renal was 57.1%; in the assay with ACHN renal, 87.1%; in the assay on CAKI-1 renal, 47.7%; in the assay with A498 renal, 72.8%; in the assay on CCRF-CEM leukemia, 17.1%; with MOLT-4 leukemia, 17.5%.
With `Cn1nc(Nc2ccccc2)c(C(=O)NN)c1N`, the growth with HCT-15 colon is 97.8%; with HT29 colon, 103%; with SNB-19 CNS, 101%; in the assay on U251 CNS, 102%; in the assay with PC-3 prostate, 95.1%; in the assay with SK-MEL-5 melanoma, 99.3%. For the same compound, the growth in the assay on UACC-62 melanoma was 96.8%; in the assay with LOX IMVI melanoma, 97.2%; in the assay with SK-MEL-28 melanoma, 103%; with SK-MEL-2 melanoma, 103%; in the assay with SN12C renal, 97.3%; with UO-31 renal, 81.5%. The growth is 118% in the assay on TK-10 renal; 97.4% in the assay on ACHN renal; 94.1% in the assay on CAKI-1 renal; 97.2% in the assay with A498 renal; 91.1% with CCRF-CEM leukemia; 104% with MOLT-4 leukemia.
As for `Oc1ccc(CSc2nnc(-c3ccc(Cl)cc3)o2)c2cccnc12`, the growth in the assay on HCT-15 colon is 14.4%; in the assay with HT29 colon, 102%; in the assay on SNB-19 CNS, 16.5%; in the assay on U251 CNS it was 10.5%; with PC-3 prostate, 21.4%; in the assay on SK-MEL-5 melanoma, 11.1%. Also, the growth in the assay on UACC-62 melanoma was 5.12% (active); in the assay with LOX IMVI melanoma, 4.17% (active); with SK-MEL-28 melanoma it was 26.6%; in the assay on SK-MEL-2 melanoma, 54.9%; in the assay on EKVX NSCLC it was 34%; in the assay on SN12C renal, 37.4%. Further, the growth is 2.83% (active) in the assay with UO-31 renal; 11.4% in the assay with ACHN renal; 20.2% in the assay on CAKI-1 renal; 13.3% in the assay with CCRF-CEM leukemia; 15.3% in the assay on MOLT-4 leukemia.

Source of the values: PubChem BioAssay (NCI).
